Laboratory results as given in PubChem BioAssay.
Active and inactive are the calls of the source.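 Rule for the calls: active = compounds whose cell count with miR-34 switched on is under 0.7 times the count with it off; inactive = the rest.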

Assay: viability loss with induced miR-34 in A549 – imaging, A549 dox-inducible miR-34, nuclei and caspase counts, primary screen (AID 1347080); note: test concentration not given here
Details: A549 miR-34 inducible, Hoechst nuclei count, 48 h
[1] = stronger effect = lower value, cell number ratio, induced over uninduced
[2] = measured here: relative caspase fold change +Dox/-Dox
[3] = measured here: total cells with miR-34 induction, stronger effect = lower value
[4] = measured here: total cells without miR-34 induction

Row | Structure (SMILES) | fold change [1] | fold change [2] | cell count [3] | cell count [4]
1 | CC(CN1CCC(n2c(=O)[nH]c3cc(Cl)ccc32)CC1)NC(=O)c1ccc2ccccc2c1 (stereo not given) | 1.08 (inactive) | 1.2 | 5810 | 5380
2 | CCCCC/C=C\C/C=C\C/C=C\CCCCCCC(=O)OC | 1.11 (inactive) | 0.903 | 6440 | 5790
3 | COc1ccc(C2=N[C@@H](c3ccc(Cl)cc3)[C@@H](c3ccc(Cl)cc3)N2C(=O)N2CCNC(=O)C2)c(OC(C)C)c1 | 1.1 (inactive) | 0.974 | 4290 | 3920
4 | CCCCCCCCCCCCCC(=O)O | 1.04 (inactive) | 1.03 | 6710 | 6460
5 | CCCCC[C@H](O)/C=C/[C@@H]1[C@@H](C/C=C\CCCC(=O)NCCO)[C@@H](O)C[C@H]1O | 0.899 (inactive) | 1.5 | 5200 | 5780
6 | CCCCC[C@H](O)/C=C/[C@@H]1[C@H]2C[C@H](CCCCC(=O)O)O[C@H]2C[C@H]1O | 0.999 (inactive) | 1.41 | 6310 | 6310
7 | CCCCC[C@H](O)/C=C/[C@H]1C(=O)C[C@H](O)[C@@H]1C/C=C\CCCC(=O)NCCO | 1.05 (inactive) | 1.15 | 6200 | 5900
8 | CCCCCCCCCCCCCCCCCCCCCCCCC(=O)OC | 1.06 (inactive) | 0.88 | 6850 | 6470
9 | CC(C)OC(=O)CCC/C=C\C[C@H]1C(=O)C[C@@H](O)[C@@H]1/C=C/[C@@H](O)COc1cccc(C(F)(F)F)c1 | 0.919 (inactive) | 1.4 | 5960 | 6490
10 | O=C(NCc1ccncc1)C12CC3CC(C1)CC(c1ccc(Cl)cc1)(C3)C2 | 0.915 (inactive) | 1.12 | 4010 | 4380
11 | CCCCCCCCCSCCCCCCCC(=O)O | 0.943 (inactive) | 0.653 | 5310 | 5640
12 | c1ccc2c(NCCCCCCCNc3c4c(nc5ccccc35)CCCC4)c3c(nc2c1)CCCC3 | 1.06 (inactive) | 0.663 | 4480 | 4230
13 | CCCCN=C(N)NO | 1.06 (inactive) | 1.14 | 6280 | 5930
14 | CCCCCCCCCCCC(=O)CC(=O)N[C@H]1CCOC1=O | 1.1 (inactive) | 1.72 | 6190 | 5610
15 | O=C(O)/C=C/CCCCCCCCC(=O)O | 0.99 (inactive) | 1.16 | 5830 | 5890
16 | C#CCCCCCCCCCNC(=O)Oc1cccc(-c2cccc(C(N)=O)c2)c1 | 0.97 (inactive) | 1.13 | 5690 | 5860
17 | O=C(O)CCC/C=C\C[C@@H]1C(=O)C[C@@H](O)[C@@H]1/C=C/[C@@H](O)CC1CCCCC1 | 1.22 (inactive) | 0.461 | 7070 | 5800
18 | CC/C=C\C/C=C\C/C=C\C/C=C\CCCCC(=O)OC | 0.976 (inactive) | 1.08 | 5040 | 5160
19 | CCCCC[C@H](O)/C=C/[C@@H]1[C@@H](C/C=C\CCCCOC)[C@@H](O)C[C@H]1O | 0.815 (inactive) | 1.35 | 5300 | 6500
20 | N[C@@H](CCC(=O)N[C@@H](CSN=O)C(=O)NCC(=O)O)C(=O)O | 0.991 (inactive) | 0.986 | 5550 | 5600
21 | O=C(CCCC[C@@H]1SC[C@@H]2NC(=O)N[C@@H]21)NCCCC[C@H](NC(=O)CCN1C(=O)C=CC1=O)C(=O)O | 0.911 (inactive) | 0.469 | 5380 | 5910
22 | CCCCC[C@@H](O)/C=C/[C@H]1[C@H](O)CC(=O)[C@@H]1CCCCCCC(=O)O | 0.974 (inactive) | 1.39 | 5460 | 5600
23 | CCCCC[C@H](O)/C=C/[C@H]1[C@H](O)CC(=O)[C@@H]1CCCCCCC(=O)NCCO | 0.954 (inactive) | 1.4 | 5990 | 6270
24 | CS(=O)(=O)NC(=O)CCCCCCCCCC=C(Br)Br | 0.853 (inactive) | 1.19 | 4860 | 5700
25 | CC(C)OC(=O)CCC/C=C\C[C@@H]1[C@@H](/C=C/C(=O)COc2cccc(C(F)(F)F)c2)[C@H](O)C[C@@H]1O | 0.979 (inactive) | 1.05 | 6150 | 6280
26 | C=CC[C@@H]1/C=C(\C)C[C@@H](C)C[C@H](OC)[C@H]2O[C@@](O)(C(=O)C(=O)N3CCCC[C@H]3C(=O)O[C@H](/C(C)=C/[C@@H]3CC[C@@H](O)[C@H](OC)C3)[C@H](C)[C@@H](O)CC1=O)[C@H](C)C[C@@H]2OC | 0.908 (inactive) | 0.315 | 5040 | 5550
27 | CCCCC[C@H](O)/C=C/[C@@H]1C(C/C=C\CCCCN(C)C)[C@@H](O)C[C@H]1O (stereo not given in full) | 0.95 (inactive) | 1.02 | 5640 | 5940
28 | NCc1cccc2ccncc12 | 0.913 (inactive) | 0.524 | 5270 | 5780
29 | O=C(O)CCC/C=C\C[C@@H]1C(=O)C[C@@H](O)[C@@H]1/C=C/[C@@H](O)CCc1ccccc1 | 0.867 (inactive) | 0.324 | 5200 | 6000
30 | CCCCC[C@H](O)CC[C@@H]1[C@H]2Cc3cccc(OCC(=O)O)c3C[C@H]2C[C@H]1O | 0.95 (inactive) | 1.46 | 6200 | 6530
